# Compound activity: PubChem, National Center for Advancing Translational Sciences (NCATS)
# Hits are enriched below; roughly 19% of the tested compounds scored in any of these assays.
# Pf growth 48h – inhibits P. falciparum growth in the first generation, 48 h; P. falciparum luciferase growth in erythrocytes, 48 h; Potency, µM (top dose mostly 28.7 µM), inactives show at the highest dose activity change, negative = inhibition, hits mostly inhibitors; actives 5.9% (n = 310,000); AID 504832; also: potency is read from the fitted curve at half-maximal effect; % is scaled to controls: 0 for no effect and ±100 for the full control effect
#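 Luciferase-expressing P. falciparum in infected erythrocytes (2% hematocrit, 0.1% parasitemia final) in RPMI 1640/0.5% Albumax were exposed to compound for 48 hours at 37 C, 5% CO2; growth read as luminescence.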
# CHX counter – counter-screen hit for Shiga toxin inhibitors, cycloheximide; cell reporter, cycloheximide protein synthesis inhibition counterscreen; max response, %; actives 12% (n = 300,000); AID 2314; in the data active = max response mostly above about 13%, no sharp cut-off; inactive = mostly below about 14%; also: read at 38.3 µM for the half of the compounds with a filed dose; 0% is about no effect
# Lassa entry inh – blocks Lassa virus binding to or entry into cells; Lassa virus pseudotype entry inhibition, cell reporter; Potency, µM (highest dose often 37.9 µM), without a hit: top-dose activity change, negative = inhibition, hits mostly inhibitors; actives 1.2% (n = 300,000); AID 540256; calls by dose curve; tested in HEK293 cells; also: potency is read from the fitted curve at half-maximal effect; % is scaled to controls: 0 for no effect and ±100 for the full control effect; nearly all actives have a fitted effect of over 50% in size
# Shiga inhibitor – Shiga toxin inhibition. actives 9.2% (n = 290,000). Vero cells, Shiga toxin protein synthesis inhibition reporter. inhibition, % at 38.7 µM. AID 2315; in the data active = inhibition mostly above about 28%, no sharp cut-off; inactive = mostly below about 43%; also: 0% is about no effect
# Pf growth 96h – inhibits malaria parasite growth, 96 h; P. falciparum luciferase reporter growth, 96 h; Potency, µM (highest dose often 28.7 µM), for the others: at the highest dose activity change, negative = inhibition, actives largely listed as inhibitors; actives 6.9% (n = 320,000); also: potency is read from the fitted curve at half-maximal effect; % is scaled to controls: 0 for no effect and ±100 for the full control effect
#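 Parasite growth measured via integrated firefly luciferase reporter in P. falciparum. Infected erythrocytes at 2% hematocrit, 0.05% parasitemia final were treated 96 hours at 37 C under 5% CO2, and luminescence was read.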
# MARV entry inh – Marburg virus entry inhibition; Marburg virus pseudotyped entry inhibition, cell reporter; Potency, µM (top dose mostly 37.8 µM), for inactives: top-dose activity change, negative = inhibition, hits mostly inhibitors; actives 1.8% (n = 300,000); calls by dose curve; tested in HEK293 cells; also: potency is read from the fitted curve at half-maximal effect; % is scaled to controls: 0 for no effect and ±100 for the full control effect
# * hit, by the source's call; ? = inconclusive; nt = no result shown; [ ] = dose if it differs, or a comment. Unless noted, calls follow the shape of the dose curve; as a rule, active = well fitted inhibition curve with a large enough effect; inconclusive = small, poorly fitted or top-dose-only effect, or another doubt; inactive = no such curve, though single readings can be large or run the other way.
SMILES,Pf growth 48h,CHX counter,Lassa entry inh,Shiga inhibitor,Pf growth 96h,MARV entry inh
[O-]/C(=C(\C(=S)Nc1ccccc1F)[n+]1ccccc1)c1ccc(-c2ccccc2)cc1,0.0%,18.5*,3.3%,93.8,-7.9%,23.4%
O=C(COc1ccccc1)NCC(c1cccs1)S(=O)(=O)c1ccc(Cl)cc1 (stereo not given),nt,nt,-19.4%[46.1 µM],nt,nt,nt
CC1Cc2ccccc2N1Cc1cc(=O)c(OCC(=O)Nc2ccccc2)co1 (stereo not given),9.28µM*,nt,-24.7%,nt,10.4µM*,-2.6%
Cc1ccc(SCC(=O)n2nc(C)cc2C)cc1,11.8%,-2.2,1.7%,-2.4,78.0%,?
Cc1nnc2n(Cc3ccccc3)c(=O)c3c4c(sc3n12)CN(Cc1ccccc1)CC4,?,-1.7,nt,-16.4,14.6%,0.1%
COc1ccc(-c2nc3ccccc3c(=O)n2N)cc1,35.0%,-1.9,26.0%,15.1,31.5%,0.7%
COCCN=C1Sc2nc3ccc(C)cc3cc2CN1Cc1cccs1,0.0%,11.6*,-23.7%,35.9*,?,17.0%[46.1 µM]
COC(=O)c1cn(-c2ccc(Cl)cc2)c(=O)c2ccccc12,2.94µM*,-3.5,-9.4%,-13.6,nt,-12.8%
Cc1cc(C)c2[nH]c(O)c(N=NC(=S)NCC3CCCO3)c2c1 (stereo not given),?,-4.3,0.1%,-6.4,?,8.0%
CCCOc1ccccc1-c1nc2n[nH]nc2c(=O)[nH]1,-20.6%,nt,5.8%,nt,?,?
CCOC(=O)CSC1=NC(=O)/C(=C/c2ccc(Br)cc2)S1,153.2%,29.6*,5.4%,60.1*,-2.7%,7.7%[46.1 µM]
CC(C)(C)c1ccc(NC(=O)COc2ccc(-n3ccnc3)cc2)cc1,?,36.4*,?,48.9*,nt,?
Cc1csc(=O)n1CCC(=O)OCC(=O)Nc1cc(Cl)ccc1[N+](=O)[O-],-3.2%,nt,29.3%,nt,80.0%,3.9%[46.1 µM]
Cc1cccc(-n2c(SCC(=O)Nc3ccccc3Cl)nc3n[nH]c(C)c3c2=N)c1,nt,nt,-1.1%[46.1 µM],nt,nt,nt
CCOC(=O)C1C(O)=CC(=O)CC1c1ccccc1 (stereo not given),?,nt,nt,nt,52.9%,nt
C=CC[n+]1cccc(-c2cc3ccc(C)cc3[nH]2)c1,?,-2.2,-19.5%[46.1 µM],17.8,5.22µM*,1.3%[46.1 µM]
COc1ccc(C(=O)NCc2cc3ccccc3n2C)cc1,11.3%,28.9*,?,nt,?,13.3%
CCCCN(C)CC(O)Cn1cc(/C=C/C(=O)c2ccc(C)cc2)c2ccccc21 (stereo not given),9.28µM*,-0.3,?,2.9,-8.1%,?
CCOc1ccc(CCNC(=O)c2cc3sc(CC)cc3n2C)cc1OCC,nt,nt,nt,nt,nt,-3.2%[46.1 µM]
O=C(COc1ccc(F)cc1)Nc1ccc(S(=O)(=O)Nc2ncccn2)cc1,6.4%,nt,0.5%,nt,18.4%,?
CC(=O)C1CCC2C3CCC4=CC(=O)C=CC4(C)C3C(=O)CC12C (stereo not given),nt,nt,1.3%[46.1 µM],nt,nt,-19.6%[46.1 µM]
COCCNC(=S)NC(=O)CC12CC3CC(CC(C3)C1)C2,?,-3.5,-6.4%,-3.9,12.1%,14.1%
CN(CCC#N)C(=O)Cn1nc(Cc2ccncc2)c2ccccc2c1=O,nt,-0.6,nt,10.9,13.1µM*,nt
Cc1cc(CNC(=O)c2cc(-c3ccccc3)nc3ccccc23)nn1C,-12.5%,-1.8,-25.4%,-12.5,1.0%,9.4%[46.1 µM]
CCc1ccc(CNC(=O)CCc2cn(C)c3ccccc23)cc1,5.1%,6.6,nt,-7.2,1.3%,nt
SMILES,Pf growth 48h,CHX counter,Lassa entry inh,Shiga inhibitor,Pf growth 96h,MARV entry inh
Cc1cccc(N=CC=C2OC(C)(C)C(C)(C)O2)c1,?,36.0*,-0.1%,108.3*,14.7%,?
CCCN1CCC(=O)N([C@H](CSc2ccc(Br)cc2)Cc2ccccc2)CC1,?,-1.8,nt,-5.8,1.85µM*,nt
Cc1ccc(NC(=O)CN(C)C(=O)c2cccc(S(=O)(=O)NCc3ccco3)c2)cc1,-6.1%,nt,nt,nt,9.28µM*,nt
COc1cc(Nc2c3ccccc3nc3ccccc23)cc(OC)c1OC,7.38µM*,-0.6,?,-3.1,?,2.82µM*
Cc1cccc(NCC(=O)N/N=C\c2ccc[nH]2)c1,-0.9%,0.5,?,-11.7,7.0%,7.08µM*
Nn1c(Cc2ccccc2)n[nH]c1=S,2.9%,18.0*,3.4%[46.1 µM],50.2,25.3%,-2.4%[46.1 µM]
Cc1ccc(NC(=O)c2snnc2C)cc1Cl,19.3%,11.5*,9.0%[46.1 µM],25.8,?,11.7%[46.1 µM]
Cc1cc(C(=O)CN2C(=O)NC3(CCCCC3C)C2=O)c(C)n1Cc1cccs1 (stereo not given),18.2%,101.2*,?,74.9*,-27.6%,?
O=C(Nc1ccc2c(c1)C(=O)NC2=O)c1ccc(Cl)s1,17.8%,0.7,nt,-6.7,49.0%,nt
CC(=O)c1cn(CCOc2cc(C)ccc2C)c2ccccc12,?,-2.4,-17.4%[46.1 µM],-7.0,?,1.58µM*
O=C(Nc1cccnc1)OCc1ccccc1,50.8%,18.6*,-1.0%,35.9,-15.6%,25.4%
COc1ccc(CCNC(=O)c2cc(C3CC3)nc3c2cnn3C(C)C)cc1OC,?,nt,nt,nt,2.33µM*,nt
COc1cc(O)c(CCO)c2c1C(=O)C[C@@H](C)O2,7.3%,1.3,nt,-4.4,1.85µM*,nt
CCN1CCN(CCNC(=O)c2ccc(CS(=O)(=O)c3c(Cl)cccc3Cl)o2)CC1,nt,-3.7,nt,7.9,40.0%,0.0%
O=C(Nc1ccc([N+](=O)[O-])cc1)Nc1ccc([N+](=O)[O-])cc1,2.69µM*,nt,nt,nt,2.39µM*,nt
Cc1ccc(-c2noc(CCC(=O)NC3CCCC3)n2)cc1,8.3%,-7.2,?,10.4,?,?
N#Cc1c2c(c(Nc3ccc(F)cc3)n3c1nc1ccccc13)CCCC2,nt,nt,0.4%,nt,nt,-0.2%
Cc1cc(OCCn2cc(C(=O)c3ccco3)c3ccccc32)ccc1Cl,nt,nt,-23.1%[46.1 µM],nt,nt,?
NS(=O)(=O)c1ccc(CNc2ccc3ccccc3n2)cc1,46.4%,12.1,15.3%,88.2*,40.2%,2.7%[46.1 µM]
CC(=O)c1ccc(C(=O)N2CCc3c([nH]c4ccccc34)C2c2ccccn2)s1 (stereo not given),?,5.2,?,8.2,?,16.5%[46.1 µM]
Cc1ccc(S(=O)(=O)N2CCN(Cc3ccccc3)CC2)cc1,12.0%,-0.7,nt,-8.0,3.3%,1.8%
C=CCOC(=O)c1[nH]c2c(c1C)C(=O)CC(c1ccco1)C2 (stereo not given),5.22µM*,-1.5,nt,-3.2,-86.2%,nt
CSc1cccc(N/C(=N/S(=O)(=O)c2ccccc2)NN)c1,-6.1%,-1.6,-12.7%[46.1 µM],-8.6,-9.9%,-14.2%[46.1 µM]
C=CCN(CC=C)CCOc1ccc(OC(C)C)cc1,?,17.8*,3.9%[46.1 µM],83.8*,?,-15.5%[46.1 µM]
COc1ccc(C2CC(=O)C3=C(C2)Nc2ncnn2C3c2ccccc2C)c(OC)c1 (stereo not given),7.38µM*,-0.3,-8.5%,-20.5,8.28µM*,?
